The record followed here is PubChem BioAssay (EPA / NIEHS).

Assay [1] can be described thus: ATG_CRE_CIS: Attagene CIS-FACTORIAL HepG2 Assay for human cAMP Responsive Element (CRE) binding protein 3 (AID 2282926). Conditions: HepG2 CRE cis-reporter, Attagene multiplexed mRNA; actives raise or lower the signal. In outline:
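Endogenous transcription factor activity read via CRE-regulated reporter transcripts in transfected HepG2 cells. After 24 h exposure, RNA was reverse-transcribed, amplified, fluorescently labelled and sized by capillary electrophoresis; gain or loss fitted against DMSO.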

In assay [2] the target is CCAAT/enhancer-binding protein beta (Homo sapiens) (UniProt P17676). Kind of assay: ATG_C_EBP_CIS: Attagene CIS-FACTORIAL HepG2 Assay for human CCAAT/Enhancer Binding Protein (C/EBP) beta (AID 2282927). Conditions: HepG2 Attagene cis-factorial transcription factor reporter; actives raise or lower the signal. In outline:
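HepG2 transiently transfected with multiplexed reporter units under cis-regulatory promoters reporting endogenous C/EBPb activity. After 24 h exposure, reporter mRNA assayed by RT-PCR, fluorescent labelling, HpaI digestion and capillary electrophoresis; bidirectional fitting versus DMSO.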

Assay [3] can be described thus: ATG_CMV_CIS: Attagene CIS-FACTORIAL HepG2 Assay for human CMV (Internal Marker) (AID 2282928).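 Further: endpoint acts as a background internal control marker rather than a target.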 As to conditions: HepG2 CMV promoter reporter, transcription factor profiling; actives raise or lower the signal. In outline: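 Readout: fluorescent reporter cDNA fragments separated by capillary electrophoresis after RT-PCR and HpaI cut. Cells: HepG2 carrying transfected cis-promoter reporter constructs, dosed 24 h. Endpoint serves as background internal-marker control, fit bidirectionally versus DMSO.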

The nature of assay [4]: ATG_DR4_LXR_CIS: Attagene CIS-FACTORIAL HepG2 Assay for human Liver X Receptor (LXR), DR4 submotif (AID 2282929). As to conditions: HepG2 Attagene DR4 cis-reporter, mRNA transcription; actives raise or lower the signal. In outline: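 HepG2, transient MRTU transfection, cis-element (DR4) promoter; 24 h compound exposure; total RNA → oligo(dT) RT → PCR → 6-FAM primer extension → HpaI cut → CE. Gain/loss vs DMSO, bidirectional fit.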

Assay [5] addresses Aryl hydrocarbon receptor (Homo sapiens) (UniProt P35869). Kind of assay: ATG_Ahr_CIS: Attagene CIS-FACTORIAL HepG2 Assay for human Aryl Hydrocarbon Receptor (Ahr) (AID 2282930). Conditions: HepG2 AhR cis-factorial reporter transcription; actives raise or lower the signal. Summed up:
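HepG2 cells transiently transfected with cis-element-driven multiplexed reporter units; endogenous AhR activity read as reporter mRNA 24 h after dosing, via RT-PCR, 6-FAM labelling, HpaI digestion and capillary electrophoresis. Bidirectional fit relative to DMSO.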

A short description of assay [6]: ATG_AP_1_CIS: Attagene CIS-FACTORIAL HepG2 Assay for human Activator Protein 1 (AP-1) (AID 2282931). As to conditions: HepG2 Attagene cis-factorial AP-1 reporter mRNA; actives raise or lower the signal. Summed up: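 Transient MRTU transfection of HepG2 → 24 h chemical treatment → RNA isolation, RT-PCR, 6-FAM labelling, HpaI digest → capillary electrophoresis. Fit: bidirectional, DMSO negative control.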

Assay [7] in a line: ATG_AP_2_CIS: Attagene CIS-FACTORIAL HepG2 Assay for human Activator Protein 2 (AP-2) (AID 2282932). Conditions: HepG2 AP-2 cis-reporter, Attagene transcription factor profiling; actives raise or lower the signal. In outline:
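Read-out: fluorescent reporter mRNA via RT-PCR and capillary electrophoresis, 24 h post-dose in transiently transfected HepG2. Endogenous factors drive cis-promoter reporters; gain or loss of signal fitted bidirectionally against DMSO.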

Assay [8] is described as follows: ATG_BRE_CIS: Attagene CIS-FACTORIAL HepG2 Assay for human Bone Morphogenetic Protein (BMP) Response Element (BRE) (AID 2282933). As to conditions: HepG2 BMP response element reporter, Attagene transcription factor profiling; actives raise or lower the signal. Summed up:
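A HepG2 multiplex reporter system measured inducible reporter mRNA 24 h post-dosing. Detection: RT-PCR, 6-FAM primer extension, HpaI digestion, capillary electrophoresis. Activity fitted bidirectionally relative to DMSO.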

Assay [9] has as its target Transcription factor E2F1 (Homo sapiens) (UniProt Q01094). The assay can be described thus: ATG_E2F_CIS: Attagene CIS-FACTORIAL HepG2 Assay for human E2F Transcription Factor 1 (AID 2282935). Conditions: HepG2 Attagene cis-reporter, E2F reporter RNA transcripts; actives raise or lower the signal. Summed up: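 Transient MRTU transfection of HepG2; 24 h compound exposure; RNA → oligo(dT) RT → PCR → FAM label → HpaI cut → CE fluorescence. Gain/loss of signal fit against DMSO.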

Assay [10] can be described thus: ATG_E_Box_CIS: Attagene CIS-FACTORIAL HepG2 Assay for human Enhancer Box (E-box) (AID 2282936). As to conditions: HepG2 E-box cis-reporter transcription, actives raise or lower the signal. In outline: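 Transiently transfected HepG2, endogenous TF-driven reporters, 24 h dosing. Readout: RT-PCR plus capillary electrophoresis of fluorescent reporter fragments. Gain or loss of signal fitted bidirectionally against DMSO baseline.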

Assay [11] can be described thus: ATG_M_61_CIS: Attagene CIS-FACTORIAL HepG2 Assay for M61 Transcription Factor (Internal Marker) (AID 2282937). Conditions: HepG2 Attagene CIS-FACTORIAL M61 internal marker reporter; actives raise or lower the signal. Summed up: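 Human liver HepG2, transient MRTU transfection (cis promoter elements), 24 h compound. Total RNA → oligo(dT) RT → PCR → FAM label → HpaI → CE. Internal background marker; bidirectional fitting, DMSO = baseline.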

Assay [12] in a line: ATG_M_19_CIS: Attagene CIS-FACTORIAL HepG2 Assay for M19 Transcription Factor (Internal Marker) (AID 2282939). As to conditions: HepG2 Attagene CIS-FACTORIAL M19 internal marker reporter; actives raise or lower the signal. In outline:
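Chemical-treated HepG2 (24 h) with MRTU constructs; reporter transcripts detected by fluorescent RT-PCR fragment analysis on capillary electrophoresis. Internal background marker, DMSO as baseline.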

Assay [13] is described as follows: ATG_ERE_CIS: Attagene CIS-FACTORIAL HepG2 Assay for Estrogen Response Element (ERE) (AID 2282940). As to conditions: HepG2 ERE cis-reporter, Attagene RNA transcript; actives raise or lower the signal. In outline:
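Human liver cells (HepG2) bearing transiently transfected, promoter-regulated reporter units were exposed 24 h. Reporter mRNA induction was detected by capillary electrophoresis of labelled RT-PCR products and fitted bidirectionally to DMSO.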

Assay [14] in a line: ATG_Ets_CIS: Attagene CIS-FACTORIAL HepG2 Assay for human Erythroblast Transformation Specific (ETS) (AID 2282941). Conditions: HepG2 ETS cis-reporter transcription, actives raise or lower the signal. Summed up: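 RT-PCR/capillary electrophoresis fluorescence read-out of reporter mRNA; HepG2 transient multi-reporter transfection; 24 h compound exposure; gain or loss of signal fitted bidirectionally relative to DMSO.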

Assay [15] concerns the target Hepatocyte nuclear factor 3-beta (Homo sapiens) (UniProt Q9Y261). The assay can be described thus: ATG_FoxA2_CIS: Attagene CIS-FACTORIAL HepG2 Assay for human Forkhead box A2 (FOXA2) (AID 2282942). Conditions: HepG2 cis-reporter transcription factor activity, 24 h; actives raise or lower the signal. In outline:
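Transient MRTU transfection of HepG2 liver cells; 24 h treatment; total RNA → oligo(dT) RT → PCR → FAM primer extension → HpaI cut → CE. Bidirectional fit vs DMSO.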

A short description of assay [16]: ATG_FoxO_CIS: Attagene CIS-FACTORIAL HepG2 Assay for human Forkhead box O (FoxO) (AID 2282943). Conditions: HepG2 Attagene cis-reporter, FoxO element, mRNA; actives raise or lower the signal. Summed up:
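HepG2 cells transiently transfected with cis-element-driven reporter units report endogenous FoxO activity. After 24 h chemical exposure, reporter mRNA quantified by RT-PCR, fluorescent labeling, HpaI digestion and capillary electrophoresis; bidirectional fit versus DMSO.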

Assay [17] is described as follows: ATG_GATA_CIS: Attagene CIS-FACTORIAL HepG2 Assay for human GATA Binding Protein (AID 2282944). Conditions: HepG2 GATA cis-element reporter, Attagene multiplex mRNA; actives raise or lower the signal. In outline: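 Transfected cis-reporter HepG2 cells were treated with chemicals for 24 hours. Total RNA was then converted to cDNA, amplified with reporter-specific primers and analysed by fluorescent capillary electrophoresis, using DMSO-treated wells as baseline.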

Assay [18] in a line: ATG_GLI_CIS: Attagene CIS-FACTORIAL HepG2 Assay for human Zinc Finger Protein GLI1 (AID 2282945). As to conditions: HepG2, Attagene cis-factorial reporter mRNA, GLI element; actives raise or lower the signal. In outline:
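Transiently transfected HepG2 cells report endogenous transcription factor activity via cis-element-driven reporter units. After 24 h compound exposure, reporter mRNA was measured by RT-PCR with capillary electrophoresis; bidirectional fitting against DMSO baseline.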

Assay [19] in a line: ATG_EGR_CIS: Attagene CIS-FACTORIAL HepG2 Assay for human Early Growth Response 1 (EGR1) (AID 2282938). As to conditions: HepG2 Attagene CIS-FACTORIAL EGR reporter mRNA; actives raise or lower the signal. Summed up:
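Transient transfection of human HepG2 with multiple cis-regulated reporter units, chemical exposure 24 h, total RNA isolated. Reverse transcription, PCR, fluorescent labelling and capillary electrophoresis quantify reporter transcripts; activity fitted bidirectionally against DMSO.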

Assay [20] deals with Retinoic acid receptor alpha (Homo sapiens) (UniProt P10276). Kind of assay: ATG_DR5_RAR_CIS: Attagene CIS-FACTORIAL HepG2 Assay for human Retinoic Acid Receptor Alpha (RARE), DR5 submotif (AID 2282934). As to conditions: HepG2 Attagene cis-factorial RARE DR5 reporter, mRNA; actives raise or lower the signal. In outline: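 HepG2 cells transiently transfected with multiplexed reporter units; DR5 cis-element drives reporter through endogenous transcription factors. After 24 h dosing, reporter mRNA quantified by RT-PCR, fluorescent labeling, HpaI digestion and capillary electrophoresis; bidirectional fitting versus DMSO.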
Chain of Retinoic acid receptor alpha (Homo sapiens) (P10276 whole entry, looked up): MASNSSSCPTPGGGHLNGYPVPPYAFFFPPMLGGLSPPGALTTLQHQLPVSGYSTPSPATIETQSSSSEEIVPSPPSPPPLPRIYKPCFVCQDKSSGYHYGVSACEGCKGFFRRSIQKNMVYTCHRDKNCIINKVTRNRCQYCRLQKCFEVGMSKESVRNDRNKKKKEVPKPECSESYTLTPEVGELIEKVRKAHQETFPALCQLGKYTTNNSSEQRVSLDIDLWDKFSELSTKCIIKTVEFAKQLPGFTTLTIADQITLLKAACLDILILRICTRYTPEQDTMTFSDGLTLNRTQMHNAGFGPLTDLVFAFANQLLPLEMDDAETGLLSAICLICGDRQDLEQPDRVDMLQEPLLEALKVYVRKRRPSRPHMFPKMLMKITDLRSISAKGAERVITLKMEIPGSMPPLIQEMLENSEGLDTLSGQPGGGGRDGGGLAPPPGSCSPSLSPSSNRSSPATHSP

Each structure is given as a SMILES string. The source made the active and inactive calls. How the source made its calls: active means hit-call score of the fitted dose curve at least 0.9, where 1 is the maximum; inactive means score below 0.9.

Chain of CCAAT/enhancer-binding protein beta (Homo sapiens) (P17676 whole entry, looked up): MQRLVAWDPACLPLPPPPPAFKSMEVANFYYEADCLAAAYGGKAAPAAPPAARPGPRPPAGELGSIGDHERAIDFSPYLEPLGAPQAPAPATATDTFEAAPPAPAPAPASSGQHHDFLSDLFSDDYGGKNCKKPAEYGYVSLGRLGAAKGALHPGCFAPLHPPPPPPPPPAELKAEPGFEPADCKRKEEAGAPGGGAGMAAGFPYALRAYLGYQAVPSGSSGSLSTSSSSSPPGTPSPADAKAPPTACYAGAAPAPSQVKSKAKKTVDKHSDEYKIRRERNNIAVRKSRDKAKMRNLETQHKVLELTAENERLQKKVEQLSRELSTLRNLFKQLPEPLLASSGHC
Chain of Transcription factor E2F1 (Homo sapiens) (Q01094 whole entry, looked up): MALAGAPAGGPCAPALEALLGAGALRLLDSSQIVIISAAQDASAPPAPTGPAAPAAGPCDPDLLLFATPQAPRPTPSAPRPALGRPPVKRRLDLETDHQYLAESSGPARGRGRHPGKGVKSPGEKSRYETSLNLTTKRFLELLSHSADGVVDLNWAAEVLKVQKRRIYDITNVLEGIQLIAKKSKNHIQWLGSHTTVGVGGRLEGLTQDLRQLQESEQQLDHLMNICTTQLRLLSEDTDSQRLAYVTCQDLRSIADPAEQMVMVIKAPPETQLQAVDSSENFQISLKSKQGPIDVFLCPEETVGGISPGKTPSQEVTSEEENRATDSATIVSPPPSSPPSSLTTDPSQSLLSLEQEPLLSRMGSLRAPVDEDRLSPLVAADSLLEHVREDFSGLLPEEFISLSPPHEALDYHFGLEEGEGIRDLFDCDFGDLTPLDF
Chain of Hepatocyte nuclear factor 3-beta (Homo sapiens) (Q9Y261 whole entry, looked up): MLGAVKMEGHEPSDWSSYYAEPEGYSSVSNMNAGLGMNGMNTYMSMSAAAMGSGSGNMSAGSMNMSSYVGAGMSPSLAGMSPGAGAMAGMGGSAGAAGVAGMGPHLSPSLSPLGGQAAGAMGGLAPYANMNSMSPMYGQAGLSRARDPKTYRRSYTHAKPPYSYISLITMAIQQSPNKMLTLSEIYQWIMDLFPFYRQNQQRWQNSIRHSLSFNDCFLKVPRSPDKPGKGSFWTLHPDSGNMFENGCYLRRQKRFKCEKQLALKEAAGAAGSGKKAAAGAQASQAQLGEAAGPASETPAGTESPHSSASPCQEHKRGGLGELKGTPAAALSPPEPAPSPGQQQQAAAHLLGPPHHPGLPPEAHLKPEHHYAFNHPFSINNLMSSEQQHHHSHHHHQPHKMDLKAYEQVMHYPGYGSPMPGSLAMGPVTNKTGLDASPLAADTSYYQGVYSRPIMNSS
Chain of Aryl hydrocarbon receptor (Homo sapiens) (P35869 whole entry, looked up): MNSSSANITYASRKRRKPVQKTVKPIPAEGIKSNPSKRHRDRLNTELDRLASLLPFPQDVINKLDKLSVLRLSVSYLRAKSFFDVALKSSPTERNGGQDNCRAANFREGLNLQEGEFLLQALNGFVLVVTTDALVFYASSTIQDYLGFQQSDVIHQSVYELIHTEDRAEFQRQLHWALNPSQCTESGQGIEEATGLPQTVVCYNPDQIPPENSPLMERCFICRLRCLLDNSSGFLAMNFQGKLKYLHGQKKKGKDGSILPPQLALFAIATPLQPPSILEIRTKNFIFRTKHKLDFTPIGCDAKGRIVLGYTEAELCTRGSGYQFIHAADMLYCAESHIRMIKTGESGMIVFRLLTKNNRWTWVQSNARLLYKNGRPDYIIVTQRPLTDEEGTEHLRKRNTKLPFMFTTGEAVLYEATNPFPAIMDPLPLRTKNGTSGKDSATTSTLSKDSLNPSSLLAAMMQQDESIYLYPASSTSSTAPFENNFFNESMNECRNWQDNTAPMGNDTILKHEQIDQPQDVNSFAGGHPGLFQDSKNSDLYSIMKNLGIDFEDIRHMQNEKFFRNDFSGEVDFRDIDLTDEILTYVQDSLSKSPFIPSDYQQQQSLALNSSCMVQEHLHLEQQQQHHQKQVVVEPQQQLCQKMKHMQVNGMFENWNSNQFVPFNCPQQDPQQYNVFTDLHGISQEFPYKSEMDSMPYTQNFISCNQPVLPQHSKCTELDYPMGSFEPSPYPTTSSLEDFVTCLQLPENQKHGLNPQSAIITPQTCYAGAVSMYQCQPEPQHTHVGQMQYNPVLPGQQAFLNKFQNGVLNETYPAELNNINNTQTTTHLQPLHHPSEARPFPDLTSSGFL

With `OC(Cn1cncn1)(Cn1cncn1)c1ccc(F)cc1F`, the call in assay [1], in [2], in assay [3], in [4], in assay [5] and in assay [6] was inactive. For the same compound, the outcome in assay [7], in assay [8], in assay [9], in assay [10], in assay [11] and in [12] was inactive. Also, the compound was called inactive in [13], in assay [14], in assay [15], in [16], in assay [17] and in assay [18].
For `NC(N)=O`, the result in assay [1], in [2], in [3], in assay [4], in assay [6] and in [7] was inactive. Besides, the call in assay [8], in assay [9], in assay [10], in assay [11], in assay [19] and in assay [12] was inactive. In addition, the compound was called inactive in assay [13], in assay [14], in [15], in assay [16], in [17] and in assay [18].
Broadly, the AC50 is the midpoint of the concentration-response curve, whichever way the signal moves. Turning to `OC[C@H]1O[C@@H]2O[C@H]3[C@H](O)[C@@H](O)[C@@H](O[C@H]4[C@H](O)[C@@H](O)[C@@H](O[C@H]5[C@H](O)[C@@H](O)[C@@H](O[C@H]6[C@H](O)[C@@H](O)[C@@H](O[C@H]7[C@H](O)[C@@H](O)[C@@H](O[C@H]1[C@H](O)[C@H]2O)O[C@@H]7CO)O[C@@H]6CO)O[C@@H]5CO)O[C@@H]4CO)O[C@@H]3CO`, the result in assay [1], in assay [3], in [4], in assay [6], in [7] and in assay [8] was inactive. The result in assay [20], in assay [9], in assay [10], in assay [11], in [19] and in assay [12] was inactive. Further, the call in assay [13], in assay [14], in assay [15], in assay [16], in assay [17] and in assay [18] was inactive. The AC50 in [5] is 33.5 µM (active).
With `O=C(O)c1cccc(C[C@@H]2COc3ccc(OCc4nc5cc(F)ccc5s4)cc3[C@@H]2O)c1`, the compound was called inactive in [1], in assay [2], in [3], in assay [5], in assay [8] and in assay [9]. Moreover, the result in assay [11], in assay [19], in assay [12], in assay [13], in assay [14] and in assay [15] was inactive. Also, the compound was called inactive in assay [16], in assay [17] and in assay [18]. For the same compound, the AC50 is 100 µM (active) in assay [4], 158 µM (active) in assay [6], 167 µM (active) in [7] and 66.9 µM (active) in assay [10].
